This is a sample that favours compounds with a hit; in the whole collection about 3.4% have one here.
MITF inh – MITF inhibitors, primary screen, biochemical, AlphaScreen, human; Microphthalmia-associated transcription factor (Homo sapiens), O75030; AID 1259374, 2018; AlphaScreen MITF homodimerization, bead proximity signal; actives 0.91% (n = 650,000); inhibition, % at 2.6 µM; in the data active = inhibition above about 50%
TEAD-YAP block – TEAD-YAP interaction inhibition, primary screen, TEAD-YAP interaction inhibitor project, luminescence, HEK-TIYL cells; TEAD-Gal4/YAP UAS-luciferase luminescence; inhibition, % at 9.12 µM; actives 1.4% (n = 640,000); AID 1259422, 2018; in the data active = inhibition above about 32%
GPR151 activ – activators of human GPR151, primary screen, cell-based, PathHunter beta-arrestin, luminescence. G-protein coupled receptor 151 (Homo sapiens), Q8TDV0. PathHunter beta-arrestin GPR151 cells. activation, % at 11.2 µM. actives 1% (n = 650,000). AID 1508602, 2020; in the data active = activation above about 4.9%
Target sequence (Q8TDV0 whole entry, looked up): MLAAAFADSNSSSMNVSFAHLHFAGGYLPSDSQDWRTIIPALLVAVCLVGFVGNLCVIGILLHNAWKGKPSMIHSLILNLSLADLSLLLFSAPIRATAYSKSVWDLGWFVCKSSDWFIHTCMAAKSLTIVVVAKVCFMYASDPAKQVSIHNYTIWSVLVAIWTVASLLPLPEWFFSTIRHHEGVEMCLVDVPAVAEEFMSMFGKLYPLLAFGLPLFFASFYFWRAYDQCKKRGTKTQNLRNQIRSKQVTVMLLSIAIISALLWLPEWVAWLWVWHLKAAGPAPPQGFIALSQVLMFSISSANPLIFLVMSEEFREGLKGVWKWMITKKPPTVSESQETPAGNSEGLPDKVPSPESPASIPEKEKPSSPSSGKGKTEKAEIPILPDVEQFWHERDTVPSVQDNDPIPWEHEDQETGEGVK
FBW7 activator – FBW7 E3 ligase activators, primary screen, biochemical, AlphaScreen, human; F-box/WD repeat-containing protein 7 (Homo sapiens), Q969H0; AlphaScreen FBW7–phospho-cyclin E peptide binding, activator screen; normalized activity (activation), % at 26.1 µM; actives 0.13% (n = 650,000); AID 1259310, 2017; in the data active = normalized activity above about 1.9%;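 also: purified mutant Fbw7 with reduced substrate affinity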
GPR151 confirm – GPR151 activators, triplicate retest, confirmation, cell-based, PathHunter beta-arrestin, luminescence. shares compounds with GPR151 activ. GPR151 PathHunter beta-arrestin cells, 90 min; % of EA-reagent control over plate median. 6,700 tested, under 10 active. activation, % at 11.2 µM. AID 1508609, 2020;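 active = mean percent activation across replicates above the confirmation screen cutoff of 4.91%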
GPR119 counter – GPR119 activators in beta-arrestin cells, counter-screen for GPR151 activator project, cell-based, PathHunter beta-arrestin, luminescence, triplicate | actives 0.3% (n = 6,700) | activation, % at 11.2 µM | shares compounds with GPR151 activ | 90 min; 0 = compound-well median, 100 = enzyme-acceptor control;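 active = mean percent activation in the counterscreen above 29.09%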;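 also: counterscreen on off-target GPR119 to flag nonselective hits from the GPR151 activator screen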
A number is an active result.

O=C(CN1C(=O)CCC1=O)Nc1ccc(Cl)c(C(F)(F)F)c1 was read as MITF inh inactive, TEAD-YAP block inactive, GPR151 activ 6.6, FBW7 activator inactive, GPR151 confirm inactive and GPR119 counter inactive.
O=C(COc1ccc(Cl)cc1)Nc1ccc(-c2cn3cccnc3n2)cc1 was read as MITF inh inactive, TEAD-YAP block inactive, GPR151 activ 8.6, FBW7 activator 23, GPR151 confirm inactive and GPR119 counter inactive.
Screening COc1ccc(/C=N/n2c(SC)nnc(C(C)(C)C)c2=O)cc1OC returned MITF inh inactive, TEAD-YAP block inactive, GPR151 activ 6.2, FBW7 activator inactive, GPR151 confirm inactive and GPR119 counter inactive.
`Cc1cccc(CCNS(=O)(=O)c2c(C)n[nH]c2C)c1` gave MITF inh inactive, TEAD-YAP block inactive, GPR151 activ inactive and FBW7 activator inactive.
`COc1cc(Cl)c(C2Oc3nc(SC)nnc3-c3ccccc3N2C(C)=O)cc1OC` (stereo unspecified) gave MITF inh inactive, TEAD-YAP block inactive, GPR151 activ inactive and FBW7 activator inactive.
For O=C(NCCCN1CCOCC1)c1ccc([N+](=O)[O-])o1 the results were MITF inh inactive, TEAD-YAP block inactive, GPR151 activ inactive and FBW7 activator inactive.
Screening Cc1cc(C(=O)COC(=O)c2cnccn2)c(C)n1-c1ccc(OC(F)F)cc1 returned MITF inh inactive, TEAD-YAP block inactive, GPR151 activ inactive and FBW7 activator inactive.
Screening COc1ccc(C(=O)N2CCN(CC3CC=CCC3)CC2)cc1OC (stereo unspecified) returned MITF inh inactive, TEAD-YAP block inactive, GPR151 activ inactive and FBW7 activator inactive.
`CCN(CCO)c1ccc(NC2=C(NC(C)=O)C(=O)c3ccccc3C2=O)cc1` gave MITF inh inactive, TEAD-YAP block 61, GPR151 activ 5.1, FBW7 activator inactive, GPR151 confirm inactive and GPR119 counter inactive.
For CN(C)c1ccc(C(=O)/C=C/c2ccccc2)cc1 the results were MITF inh inactive, TEAD-YAP block inactive, GPR151 activ inactive and FBW7 activator inactive.
COC(=O)C1=C(N)Oc2cc(C)n(Cc3ccccc3)c(=O)c2C1c1ccccc1Cl (stereo unspecified) was read as MITF inh inactive, TEAD-YAP block inactive, GPR151 activ inactive and FBW7 activator inactive.
For COc1ccc(CCNc2cc(C)nc(Nc3ccc4ncccc4c3)n2)cc1 the results were MITF inh inactive, TEAD-YAP block 47, GPR151 activ 7.0, FBW7 activator inactive, GPR151 confirm inactive and GPR119 counter inactive.
CC(=O)c1cccc(-c2cccc(C(N)=O)c2)c1 was read as MITF inh inactive, TEAD-YAP block inactive, GPR151 activ inactive and FBW7 activator inactive.
`Cc1nccn1-c1ccc(NC(=O)C2CCCN(C/C=C/c3ccc(F)cc3)C2)cc1` (stereo unspecified) gave MITF inh inactive, TEAD-YAP block inactive, GPR151 activ inactive and FBW7 activator inactive.
For Cc1cc(NS(=O)(=O)c2ccc(NC(=S)NC(=O)C3CCCCC3)cc2)no1 the results were MITF inh inactive, TEAD-YAP block inactive, GPR151 activ inactive and FBW7 activator inactive.
`Cc1nonc1CN(C)C(=O)C1CC12CCN(C(=O)c1ccccc1C(F)(F)F)CC2` (stereo unspecified) gave MITF inh inactive, TEAD-YAP block inactive, GPR151 activ 5.3, FBW7 activator inactive, GPR151 confirm inactive and GPR119 counter inactive.
O=C(CN1CCSCC1)N/N=C/c1ccccc1Cl was read as MITF inh inactive, TEAD-YAP block inactive, GPR151 activ inactive and FBW7 activator inactive.
O=C(NCc1cccs1)NC1CC(=O)N(c2cccc(F)c2)C1 (stereo unspecified) was read as MITF inh inactive, TEAD-YAP block inactive, GPR151 activ 5.0, FBW7 activator inactive, GPR151 confirm inactive and GPR119 counter inactive.
COc1ccc(C=O)cc1CSc1ccccn1 was read as MITF inh inactive, TEAD-YAP block inactive, GPR151 activ 5.3, FBW7 activator inactive, GPR151 confirm inactive and GPR119 counter inactive.
Screening COc1cc2sc(=NC(=O)C3COc4ccccc4O3)n(C)c2cc1OC (stereo unspecified) returned MITF inh inactive, TEAD-YAP block inactive, GPR151 activ 6.6, FBW7 activator inactive, GPR151 confirm inactive and GPR119 counter inactive.
COc1ccc(NC(=O)C2(N(C(=O)CNC(C)=O)c3ccc(C)cc3)CCCCC2)cc1 was read as MITF inh inactive, TEAD-YAP block inactive, GPR151 activ inactive and FBW7 activator inactive.
`CCCCCCCC(=O)N/N=C/c1ccccc1OC` gave MITF inh inactive, TEAD-YAP block inactive, GPR151 activ 17, FBW7 activator inactive, GPR151 confirm inactive and GPR119 counter inactive.
For Cc1ccc2cc3c(nc2c1)OCC(=O)N(Cc1ccco1)C3 the results were MITF inh inactive, TEAD-YAP block inactive, GPR151 activ inactive and FBW7 activator inactive.
For COC(=O)c1cc(S(=O)(=O)N2CCC(C)CC2)ccc1F the results were MITF inh inactive, TEAD-YAP block inactive, GPR151 activ 12, FBW7 activator inactive, GPR151 confirm inactive and GPR119 counter inactive.
Screening Cc1ccc(OCc2nnc(SCC(=O)N3CCCCC3)n2C)cc1 returned MITF inh inactive, TEAD-YAP block inactive, GPR151 activ inactive and FBW7 activator inactive.
O=C(NCc1nc(-c2ccccc2)no1)c1cc(Br)ccc1Cl was read as MITF inh inactive, TEAD-YAP block inactive, GPR151 activ 5.3, FBW7 activator inactive, GPR151 confirm inactive and GPR119 counter inactive.
O=C1NC(=O)C(CCCc2ccccc2)(C2CCN(C(=O)Cc3cccs3)CC2)N1 (stereo unspecified) was read as MITF inh inactive, TEAD-YAP block inactive, GPR151 activ inactive and FBW7 activator inactive.
`COc1ccc(C2=N/C(=C/c3cccc(OC)c3OC)C(=O)O2)cc1Br` gave MITF inh inactive, TEAD-YAP block inactive, GPR151 activ 5.0, FBW7 activator inactive, GPR151 confirm inactive and GPR119 counter inactive.
Screening Cc1ccc(-c2[nH]ncc2CN(C)Cc2c(C)n[nH]c2C)cc1C returned MITF inh inactive, TEAD-YAP block inactive, GPR151 activ inactive and FBW7 activator inactive.

From PubChem
